Consider 27 targets from the supplement of paper PMC12819154, “High-throughput peptide-centric local stability assay extends protein–ligand identification to membrane proteins, tissues and bacteria” (Nature Structural & Molecular Biology, 2025).
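Also: lysate desalted by size exclusion to strip endogenous ATP, peptide intensities built from DIA-NN precursor signals, and peptides missing any value discarded before comparison.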

Compound in this assay: Nc1ncnc2c1ncn2[C@@H]1O[C@H](COP(=O)(O)OP(=O)(O)OP(=O)(O)O)[C@@H](O)[C@H]1O [adenosine 5'-triphosphate]
Briefly: log2 fold change of tryptic peptide abundance, ligand vs vehicle (limited proteolysis) (log2 ratio); higher = more trypsin-susceptible (destabilized). The note with it: ligand concentration: 5 mM; sample: E. coli desalted lysate; replicate design: treated before aliquoting. How it is done: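 HT-PELSA: desalted E. coli K-12 BW25113 lysate (with 12 mM MgCl2) incubated with 5 mM ATP (pH 7) or water for 30 min at 25 C, then a 4 min trypsin pulse at 22 C. Peptides were quantified by DIA-MS (4 replicates). Value is the peptide log2 fold change (treated/control); negative = stabilized. Scale: negative = ligand-stabilized region.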
For “UniProt P52598 (peptide sequence: SCVGEAAATMLR, peptide start residue: 151)”, the log2 fold change was -0.421. The figure for “UniProt P36938 (peptide sequence: FMHLDKDGAIR, peptide start residue: 268)” is -0.898; for “UniProt P23874 (peptide sequence: ISVAGAQEK, peptide start residue: 149)” it is -4.86; for “UniProt P75838 (peptide sequence: GICGLPFTR, peptide start residue: 152)” it is -2.31. On to “UniProt P09373 (peptide sequence: ALIPFGGIK, peptide start residue: 109)”, for which the log2 fold change was -0.384.

With “UniProt Q46855 (peptide sequence: VGYESASQFSR, peptide start residue: 285)”, the log2 fold change turned out to be 0.235. As for “UniProt P13458 (peptide sequence: NQPDGNLQVPR, peptide start residue: 103)”, the figure is -0.895; as for “UniProt P34209 (peptide sequence: MTGDNPDAPR, peptide start residue: 166)”, -0.261.

Take “UniProt Q46889 (peptide sequence: LQQEGYR, peptide start residue: 188)”: the log2 fold change was -0.564. The figure for “UniProt P37773 (peptide sequence: IIAVLEPRSNTMK, peptide start residue: 354)” is 1.55. The figure for “UniProt P21499 (peptide sequence: DGQLVFTR, peptide start residue: 65)” is -0.675; for “UniProt P37689 (peptide sequence: LVAAIKSGK, peptide start residue: 383)” it is -2.15; for “UniProt P0ADA3 (peptide sequence: IATMGSTGTSSTR, peptide start residue: 346)” it is 0.385. The figure for “UniProt P76256 (peptide sequence: DENGIWHGEETEAVLKPEIVHER, peptide start residue: 130)” is -0.588; for “UniProt P21345 (peptide sequence: EVLGKFDKTADQ, peptide start residue: 426)” it is -1.41. Take “UniProt P28634 (peptide sequence: WRVTDAGFEVFALEPR, peptide start residue: 220)”: the log2 fold change came out at 0.789. As for “UniProt P55135 (peptide sequence: RLSDSPER, peptide start residue: 69)”, the figure is -0.744; as for “UniProt P45527 (peptide sequence: KLQEAVSFVHQHRR, peptide start residue: 46)”, 0.779; as for “UniProt P09152 (peptide sequence: GHEFMLK, peptide start residue: 724)”, 0.491.

On to “UniProt P29131 (peptide sequence: MAGHTNCIR, peptide start residue: 306)”, for which the log2 fold change was -0.526.

With “UniProt P27828 (peptide sequence: DTTERPEAVTAGTVR, peptide start residue: 309)”, the log2 fold change was -0.6. With “UniProt P11664 (peptide sequence: GAPETFDVAK, peptide start residue: 101)”, the log2 fold change is -1.46. The figure for “UniProt P37339 (peptide sequence: AFCDQNGIR, peptide start residue: 75)” is 0.681; for “UniProt P77374 (peptide sequence: INHPDRLNYPMKR, peptide start residue: 106)” it is -0.781; for “UniProt P17888 (peptide sequence: TNYAVSGER, peptide start residue: 188)” it is -1.98. For “UniProt Q46927 (peptide sequence: QINPECR, peptide start residue: 95)”, the log2 fold change was -2.51. As for “UniProt P08179 (peptide sequence: MHENAAWLDGQR, peptide start residue: 191)”, the figure is -0.588.
